Experimental findings from PubChem BioAssay (NCI) are described below.

The panel holds about 83,000 compounds, 20% with a hit somewhere; the sample as a whole holds those more often.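 Values shown are percent growth following 48 h exposure of cells in 96-well plates to a single concentration of compound; below 10 was considered active.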 A number with no mark means an inactive call. Calls of active or inactive are those of the source.

Holding throughout (experiment): NCI-60 one-dose screen, 48 h (100 = growth as untreated, 0 = no growth, -100 = all killed)
Conditions in all cases: 10 µM

Assay [1] concerns NCI-H23 lung.
The subject of assay [2] is NCI-H226 lung.
In assay [3] the test system is HOP-62 NSCLC.
For assay [4], the system named is NCI-H460 lung.
The test system of assay [5] is HOP-92 NSCLC.
The test system of assay [6] is NCI-H522 lung.
Assay [7] concerns A549/ATCC NSCLC.
Assay [8] relates to 786-0 renal.
Assay [9] relates to COLO 205 colon.
For assay [10], the system named is DU-145 prostate.
Assay [11] has as its system K-562 leukemia.
Assay [12] deals with MALME-3M melanoma.
Assay [13] concerns MDA-MB-231 breast.
Assay [14] deals with RXF 393 renal.
Assay [15] concerns SF-268 CNS.
Assay [16] deals with SF-295 CNS.
For assay [17], the system named is SF-539 CNS.
Assay [18] relates to UACC-257 melanoma.
Assay [19] relates to M14 melanoma.

As for `CC(C)(C)OC(=O)N1CCc2c(sc3ncnc(N/N=C/c4cccc(Br)c4)c23)C1`, the growth is 55.3% in assay [1]; 67.3% in assay [2]; 45.1% in assay [3]; 20.9% in [4]; 75.6% in assay [5]; 34.2% in assay [6]. The growth in assay [7] was 45.7%; in [8], 50.7%; in assay [9], 13.1%; in assay [10], 62.4%; in assay [11], 19.3%; in assay [12], 66.9%. Also, the growth in assay [13] is 49.9%; in assay [14], 63.5%; in [15] it was 63.9%; in assay [16] it was 64.7%; in [17] it was 53.3%; in assay [18], 80.8%. Also, the growth in assay [19] is 43%.
Take `COc1cc(-c2csc(NC(=O)Nc3ccc(Cl)c(C(F)(F)F)c3)n2)cc(OC)c1OC`: the growth in [1] was 1.27% (active); in assay [2], -6.43% (active); in assay [3], -23.8% (active); in assay [4], 2.24% (active); in [5], -35.4% (active); in assay [6], -25.4% (active). For the same compound, the growth was 0.191% (active) in [7]; -12.4% (active) in assay [8]; -58.1% (active) in assay [9]; 14.4% in [10]; 14.2% in assay [11]; -28.1% (active) in [12]. Also, the growth was -32.2% (active) in assay [13]; -6.49% (active) in assay [14]; 21.3% in assay [15]; -34.7% (active) in [16]; 5.05% (active) in [17]; -4.86% (active) in assay [19].
For the compound `Clc1ccc(C2=NN=C3C(Cc4ccccc4)=Nc4ccccc4N3C2)cc1`, the growth in assay [1] is 90%; in assay [2] it was 92.8%; in [3] it was 83.3%; in assay [4], 86.8%; in assay [5] it was 87.4%; in assay [6], 38.4%. The growth is 96.6% in assay [7]; 64.1% in assay [8]; 105% in assay [9]; 70.1% in [10]; 30.1% in assay [11]; 95.5% in assay [12]. Besides, the growth was 68.9% in assay [13]; 82.1% in assay [14]; 66.7% in assay [15]; 86.3% in assay [16]; 105% in assay [17]; 104% in [18]. Moreover, in assay [19], the growth was 75.8%.
In the case of `CC(C)(C)c1ccc(S(=O)(=O)Oc2ccc(NC(=O)C3CCCCC3)cc2)cc1`, the growth is 23% in assay [1]; 45.4% in [2]; 88.7% in [3]; 44.2% in assay [4]; 39.6% in assay [5]; 25.4% in [6]. The growth in assay [7] is 41.5%; in assay [8] it was 55.4%; in [9] it was 32.4%; in assay [10], 59.2%; in assay [11], 27%; in [12] it was 78.9%. Moreover, the growth is 72% in assay [13]; 65.1% in assay [14]; 70.6% in [15]; 22.8% in assay [16]; 73.2% in assay [17]; 60.1% in assay [19].
`O=C(Nc1ccc(OS(=O)(=O)c2ccccc2)cc1)C1CCCCC1`: the growth was 88% in [1]; 87% in [2]; 94.5% in assay [3]; 99.8% in [4]; 98.5% in assay [5]; 75.4% in [6]. Besides, the growth is 90.5% in assay [7]; 89.9% in assay [8]; 97% in assay [9]; 92.8% in assay [10]; 60.6% in [11]; 81.9% in assay [12]. For the same compound, the growth in [13] is 73.1%; in assay [14], 87.5%; in assay [15], 90.2%; in assay [16] it was 89.7%; in assay [17] it was 80.4%; in assay [19], 70.3%.
Regarding `COc1ccc2c(c1)OC(N)=C(C#N)C2c1cc(OC)c(OC)c(OC)c1` (stereo not drawn), the growth was 16.3% in assay [1]; 54.2% in assay [2]; 38.9% in assay [3]; 1.65% (active) in assay [4]; -0.922% (active) in [5]; -27.9% (active) in assay [6]. Moreover, the growth in assay [7] is 16.2%; in assay [8], 15.2%; in [9] it was -48.6% (active); in assay [10], -19.5% (active); in assay [11], 7.08% (active); in [12], 26.9%. The growth was 4.49% (active) in [13]; 38.7% in [14]; 22.8% in assay [15]; 4.98% (active) in assay [16]; 4.42% (active) in assay [17]; 68.2% in assay [18]. Further, in assay [19], the growth was 5.11% (active).
On to `COc1cc2ncnc(NC3CCC(O)CC3)c2cc1OC` (stereo not drawn), for which the growth was 91.2% in assay [1]; 92.7% in assay [2]; 99.2% in assay [3]; 102% in assay [4]; 89.7% in [5]; 81.6% in assay [6]. For the same compound, the growth was 85.9% in assay [7]; 85.5% in [8]; 102% in [9]; 102% in assay [10]; 58.2% in assay [11]; 103% in assay [12]. The growth was 93.7% in assay [13]; 102% in [14]; 101% in [15]; 94.9% in assay [16]; 95.4% in [17]; 98.8% in assay [19].
Regarding `O=C1c2ccccc2C(=O)c2c1ccc(C(Br)Br)c2Cl`, the growth in assay [1] is 8.26% (active); in assay [2] it was 80.4%; in assay [3], 96%; in [4], 78%; in [5], 42.7%; in assay [6], -72.9% (active). Besides, the growth in assay [7] is 88.3%; in assay [8] it was -78.9% (active); in assay [9], -33.4% (active); in assay [10], 33.1%; in [11], -28.9% (active); in assay [12], -70.9% (active). The growth in assay [13] is -41.9% (active); in [14], 36.2%; in assay [15], -19.1% (active); in assay [16] it was 90.5%; in assay [17], 69.9%; in [18] it was 100%. Besides, the growth in assay [19] is 10.7%.
